Source: PubChem BioAssay (National Center for Advancing Translational Sciences (NCATS))
TDP1 block: qHTS Assay for Inhibitors of Tyrosyl-DNA Phosphodiesterase (TDP1); Tyrosyl-DNA phosphodiesterase 1 (Homo sapiens), Q9NUW8; recombinant TDP1, AlphaScreen DNA substrate cleavage; Potency, µM (series often up to 130 µM), for the others: at the highest dose activity change, negative = inhibition, most hits filed as inhibitors; 350,000 compounds, 0.28% hits; AID 485290, 2010; further: potency means the concentration at half of the fitted maximal effect; on the % scale 0 is the no-effect control and ±100 the full control effect; nearly all actives have a fitted effect of over 40% in size
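AlphaScreen read-out: signal falls as enzyme removes the 3' tyrosine-FITC from a 5'-biotinylated DNA oligo (15 nM, 5 min, RT). Enzyme was E. coli-made recombinant Tdp1 at 1 nM, exposed to compound for 15 min beforehand; beads 10 ug/ml, 10 min.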
BAZ2B inh: qHTS Assay for Inhibitors of BAZ2B. AID 504333, 2011. Potency, µM (titrated, usually from 114 µM), inactives show at the top dose activity change, negative = inhibition, most hits filed as inhibitors. AlphaScreen BAZ2B-H3K14Ac peptide displacement. Bromodomain adjacent to zinc finger domain protein 2B (Homo sapiens), Q9UIF8. 360,000 compounds, 4.4% hits; further: potency means the concentration at half of the fitted maximal effect; on the % scale 0 is the no-effect control and ±100 the full control effect; nearly all actives have a fitted effect of over 60% in size
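In this displacement format the biotinylated H3(5-23) peptide acetylated at Lys14 serves as ligand at 50 nM, with BAZ2B at 50 nM in PBS pH 7.4 containing 0.01% Tween-20. Donor and acceptor beads are 10 ug/mL final.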
JMJD2A Tudor: qHTS Assay for Inhibitors of JMJD2A-Tudor Domain; Lysine-specific demethylase 4A (Homo sapiens), O75164; AlphaScreen JMJD2A-Tudor / H3K4me3 peptide binding; Potency, µM (series often up to 114 µM), inactives show at the highest dose activity change, negative = inhibition, most hits filed as inhibitors; 390,000 compounds, 4.4% hits; further: potency means the concentration at half of the fitted maximal effect; on the % scale 0 is the no-effect control and ±100 the full control effect; nearly all actives have a fitted effect of over 50% in size
CtBP-E1A inh: qHTS Assay for Inhibitors of the CtBP/E1A Interaction. CtBP / adenovirus E1A interaction (AlphaScreen). AlphaScreen GST-E1A/His-CtBP binding, 1536-well; hits give low values. activity change, % (test concentration not listed). 340,000 compounds, 0.49% hits; in the data active means activity change below about -65%; inconclusive means mostly about -30% to -63%; further: on the % scale 0 is the no-effect control and ±100 the full control effect
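Homogeneous bead-based format: GST-tagged E1A captured on glutathione donor beads, His-tagged CtBP on nickel acceptor beads; compounds precede bead addition by 2 h at 37 °C.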
HP1b chromo inh: HTS for Inhibitors of HP1-beta Chromodomain Interactions with Methylated Histone Tails; Chromobox protein homolog 1 (Homo sapiens), P83916; AlphaScreen HP1-beta / biotin-H3K9me3 peptide binding; Potency, µM (series often up to 114 µM), for inactives: at the top dose activity change, negative = inhibition, actives largely listed as inhibitors; 390,000 compounds, 0.56% hits; AID 540317, 2011; further: potency means the concentration at half of the fitted maximal effect; nearly all actives have a fitted effect of over 70% in size
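AlphaScreen: HP1-beta (50 nM) preformed 30 min with biotin-H3(1-18)K9me3 peptide (50 nM) in PBS pH 7.4, 0.01% Tween-20. Compound added for 30 min at RT, then streptavidin donor/nickel chelate acceptor beads (10 ug/mL) for 30 min.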
Six1-Eya2 inh: qHTS Assay for Inhibitors of the Six1/Eya2 Interaction. 360,000 compounds, 0.56% hits. Homeobox protein SIX1 (Homo sapiens) + Protein phosphatase EYA2 (Homo sapiens), …. AID 651725, 2012. activity change, % (concentration not given with the values). AlphaScreen GST-Six1/His-Eya2 binding, biochemical; hits give low values; in the data active means activity change below about -65%; inconclusive means mostly about -30% to -63%; further: on the % scale 0 is the no-effect control and ±100 the full control effect
Target sequence (O00167 whole entry, looked up): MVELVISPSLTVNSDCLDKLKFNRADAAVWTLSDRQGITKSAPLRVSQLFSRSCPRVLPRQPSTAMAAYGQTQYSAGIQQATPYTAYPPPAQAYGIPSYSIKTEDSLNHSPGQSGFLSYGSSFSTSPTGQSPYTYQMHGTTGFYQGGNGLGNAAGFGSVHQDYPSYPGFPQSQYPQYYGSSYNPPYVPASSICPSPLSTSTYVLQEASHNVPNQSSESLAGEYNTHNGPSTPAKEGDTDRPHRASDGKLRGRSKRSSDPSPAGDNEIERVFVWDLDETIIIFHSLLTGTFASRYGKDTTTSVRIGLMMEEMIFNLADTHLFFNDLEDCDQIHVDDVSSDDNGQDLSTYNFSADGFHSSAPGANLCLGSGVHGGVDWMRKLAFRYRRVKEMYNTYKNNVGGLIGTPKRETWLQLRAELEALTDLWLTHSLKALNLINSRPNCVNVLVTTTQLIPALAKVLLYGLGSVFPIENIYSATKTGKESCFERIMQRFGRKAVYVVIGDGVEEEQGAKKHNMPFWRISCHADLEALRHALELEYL
Target sequence (Q15475 whole entry, looked up): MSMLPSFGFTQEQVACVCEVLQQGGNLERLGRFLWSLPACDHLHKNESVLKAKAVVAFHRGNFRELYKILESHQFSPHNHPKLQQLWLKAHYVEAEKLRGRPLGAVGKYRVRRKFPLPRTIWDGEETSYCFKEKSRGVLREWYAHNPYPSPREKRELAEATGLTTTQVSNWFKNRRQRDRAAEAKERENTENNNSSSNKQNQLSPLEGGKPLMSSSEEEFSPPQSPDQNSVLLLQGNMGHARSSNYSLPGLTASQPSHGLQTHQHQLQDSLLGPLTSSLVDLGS
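AlphaScreen luminescence read after one hour at 37 °C in darkness. Pin-transferred compounds met GST-Six1 and His-Eya2 protein (5X stock 250 nM/500 nM) plus glutathione donor and Ni-chelate acceptor beads (5X, 50 ug/mL).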
The depositor's hits bear a star; ? = inconclusive; . = not tested or not shown; [ ] = dose if it differs, or a comment. Shown are actives, neighbours in structure and some others; about 5.3% of the full set was active somewhere. Unless noted, the call rests on the fitted dose curve; in most records, active means well fitted inhibition curve with a large enough effect; inconclusive means small, poorly fitted or top-dose-only effect; inactive means no such curve, though single readings can be large or run the other way.

SMILES	TDP1 block	BAZ2B inh	JMJD2A Tudor	CtBP-E1A inh	HP1b chromo inh	Six1-Eya2 inh
Cc1nnc(N2C(=O)C(O)=C(C(=O)c3ccco3)C2c2ccc(C(C)(C)C)cc2)s1 (stereo unspecified)	7%	-1%	-31%	3	29%	-5
CCN(CC)c1ccc(NC(=O)C2CCN(S(=O)(=O)c3c(C)noc3/C=C/c3ccccc3F)CC2)c(C)c1	7%	-16%	-25%	.	7%[57 µM]	.
Cc1ccc(OCC(=O)c2c(O)c3ccccc3oc2=O)cc1C	-4%	?	40µM*	5	16%	-1
COc1ccc(NC(=O)CSc2nc(O)c(C/C=C/c3ccccc3)c(=O)[nH]2)cc1	.	-16%	-20%	.	16%	.
CCCCn1c(=O)[nH]c(=O)c2c1nc(-c1ccc([N+](=O)[O-])cc1)n2CC	45%	20%	-3%	8	27%	-6
Cc1cccc(C(=O)NNC(=O)c2ccc(F)cc2)c1	0%	-6%	7%	8	37%	4
CCOc1ccccc1NS(=O)(=O)c1cccc2nsnc12	0%	-36%	-23%	1	3%	-5
COc1ccc(C(=O)Nc2ccc(S(=O)(=O)Nc3nccnc3OC)cc2)cc1	3%	-26%	-16%	17	53%	-11
O=C(Nc1ccc(F)c(F)c1)C1CCCN1S(=O)(=O)c1cccc2nsnc12 (stereo unspecified)	2%	-22%	-9%	.	17%	.
Cc1cc(C)c2c(CC(=O)N(Cc3ccc(N(C)C)cc3)Cc3ccco3)coc2c1	11%	10µM*	13µM*	.	?	.
CCN(c1ccccc1)S(=O)(=O)c1ccc(Cl)c(NC(=O)CN2CCN(C)CC2)c1	1%	-23%	-16%	0	24%	-2
CCOC(=O)c1cc2c(=O)n3ccccc3nc2n(Cc2ccco2)c1=NC(=O)c1cccc(Br)c1	4%	50µM*	-6%	.	28%	.
COc1ccc2[nH]c(C)c(CCN3C(=O)C4CC=CCC4C3=O)c2c1 (stereo unspecified)	5%	?	25µM*	-22	-14%	-13
O=C(NC(=S)NNC(=O)c1ccccc1O)c1cccnc1	1%	?	56µM*	.	21%	-90*
Cc1ccc(OCCCCN2CCCCC2)c(C)c1	.	0%	-9%	-8	36%	0
COc1ccc(S(=O)(=O)N(Cc2nc(-c3ccc(Cl)cc3)no2)C2CCCCC2)cc1	2%	8%	9%	.	43%	.
CCCC(c1nnnn1C1CCCC1)N1CCN(C(=O)c2ccco2)CC1 (stereo unspecified)	-6%	?	?	3	4%	10
CCOc1ccc(NC(=O)CSc2nccn2-c2cccc(C)c2C)cc1	9%	?	?	.	9%[57 µM]	.
O=C(O)c1cccc(NC2=C(Cl)C(=O)c3ccccc3C2=O)c1	-2%	45µM*	56µM*	-22	?	-16
CC1(C)CC(=O)C2=C(C1)NC1=C(C(=O)c3ccccc31)C2c1ccc(Cl)cc1 (stereo unspecified)	-3%	11µM*	16µM*	-26	?	?
C=CCc1cccc(/C=N/NC(=O)C[n+]2ccccc2)c1O	.	-20%	?	-91*	44%	-89*
CCN(CC)S(=O)(=O)c1cccc(C(=O)NCC2CCCCC2)c1	.	2%	28µM*	4	8%	5
N=c1c2c(ncn1Cc1ccco1)Oc1c(ccc3ccccc13)C2c1ccccc1 (stereo unspecified)	7%	50µM*	?	-12	?	-10
O=c1cc(-c2ccc(O)cc2O)oc2ccccc12	12%[56.1 µM]	.	.	.	.	.
Cc1cccc(C2Nc3cccc4cccc(c34)N2)c1	.	?	?	.	?	2
SMILES	TDP1 block	BAZ2B inh	JMJD2A Tudor	CtBP-E1A inh	HP1b chromo inh	Six1-Eya2 inh
COCOc1ccc(Br)cc1C(=O)/C=C\c1ccc2c(c1)OCO2	2%[21 µM]	.	.	.	.	.
Cc1ccc(NC(=O)c2cc(S(=O)(=O)N3CCc4ccccc43)ccc2F)cc1Cl	3%	-8%	-23%	.	-1%	.
NC(=S)n1[nH]c(-c2ccc([N+](=O)[O-])cc2)c(N=Nc2ccc(Cl)cc2)c1=O	7%	5.6µM*	63µM*	-3	8%	-14
COc1ccc(-c2cc(-c3nc4ccccn4c3NCc3ccccc3)ccc2OC)cc1	6%	.	32µM*	?	?	-29
O=C1OC(c2ccccc2)=N/C1=C\C=C\c1ccccc1[N+](=O)[O-]	-3%	-3%	-26%	5	-20%	1
COc1ccc(OC)c(NC(=O)C(CC(=O)O)NCc2ccco2)c1 (stereo unspecified)	4%	-31%	45µM*	-1	-12%	1
Cc1ccc(CN2C(=O)c3oc4ccc(C)cc4c(=O)c3C2c2ccc(O)cc2)cc1 (stereo unspecified)	3%	-27%	-10%	.	27%	.
O=c1[nH]c(=S)[nH]c2c1C(c1ccc(Br)cc1)c1c([nH]c(=S)[nH]c1=O)O2	.	22µM*	?	-19	32µM*	?
CN(CCO)c1ccc(C=NNc2ccc([N+](=O)[O-])cc2S(=O)(=O)Nc2ccccc2C(=O)O)cc1	9%	.	45µM*	-13	45µM*	-9
Cc1c(Cl)cccc1NC(=O)N1CCC(CN2CCOCC2)CC1	-5%	4%	3%	.	23%	.
O=S(=O)(NNc1ncc(C(F)(F)F)cc1Cl)c1ccccc1	0%	-8%	0.71µM*	-14	?	13
C=CCn1cccc(/C=C/C(=O)c2ccc(C(C)(C)C)cc2)c1=S	8%	11µM*	32µM*	-3	?	4
Fc1ccc(CN2CCCCCC2)c(F)c1	-9%	?	?	-2	?	3
COc1ccccc1C(=O)NCCNC(=O)c1ccco1	1%	1%	25µM*	4	?	5
O=[N+]([O-])c1ccc(-c2cnc(SCc3ccccc3Cl)[nH]2)cc1	6%	32µM*	?	-17	?	-26
CCOc1ccc(NC(=O)Cn2cc(C(=O)c3ccc(CC)cc3)c(=O)c3cc(C)ccc32)cc1	4%	?	-13%	.	25%	.
CCOc1ccccc1NC1=C(Cl)C(=O)N(Cc2ccccc2)C1=O	6%	?	-15%[11.4 µM]	-18	-32%	-22
